AmpC inh no detg: blocks E. coli AmpC beta-lactamase in detergent-free assay; hit rate 0.52% among 330,000; AmpC nitrocefin hydrolysis, absorbance 480 nm, 0.0001% Triton; P00811; Potency, µM (series often up to 57.1 µM), without a hit: at the highest dose activity change, negative = inhibition, hits mostly inhibitors;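 note: potency is the fitted concentration of half-maximal effect; plate controls were no compound for no effect and no enzyme for full effect; nearly all actives have a fitted effect of over 20% in size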
Target sequence (P00811 whole entry, looked up): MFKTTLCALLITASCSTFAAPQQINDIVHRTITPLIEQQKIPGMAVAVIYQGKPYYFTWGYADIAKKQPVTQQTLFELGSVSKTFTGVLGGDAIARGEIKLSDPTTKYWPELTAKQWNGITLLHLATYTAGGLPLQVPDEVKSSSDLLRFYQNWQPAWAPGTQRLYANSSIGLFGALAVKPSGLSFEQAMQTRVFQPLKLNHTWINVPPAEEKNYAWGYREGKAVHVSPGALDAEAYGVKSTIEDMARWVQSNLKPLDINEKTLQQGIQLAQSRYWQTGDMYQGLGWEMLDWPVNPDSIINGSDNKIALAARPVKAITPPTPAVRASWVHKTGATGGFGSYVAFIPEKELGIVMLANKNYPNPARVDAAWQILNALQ
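AmpC (5.3 nM in the dispensed reagent) in 20 mM phosphate pH 7.0 with 0.01% (detergent screen) or 0.0001% Triton X-100 was preincubated with compounds for 15 min at room temperature. Nitrocefin was then added from an 800 uM solution, and hydrolysis was followed at 480 nm.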
CHX counter: affects cycloheximide protein synthesis inhibition readout, counter-screen; hit rate 12% among 300,000; cell reporter, cycloheximide protein synthesis inhibition counterscreen; max response, %; AID 2314; in the data active = max response mostly above about 13%, no sharp cut-off; inactive = mostly below about 14%; note: read at 38.3 µM for the half of the compounds with a filed dose; 0% is about no effect
Shiga inhibitor: Shiga toxin inhibition | Vero cells, Shiga toxin protein synthesis inhibition reporter | inhibition, % at 38.7 µM | hit rate 9.2% among 290,000 | AID 2315; in the data active = inhibition mostly above about 28%, no sharp cut-off; inactive = mostly below about 43%; note: 0% is about no effect
AmpC inh detg: AmpC beta-lactamase inhibition with detergent present. AmpC hydrolysis of nitrocefin, absorbance 480 nm, 0.01% Triton. Potency, µM (series often up to 114 µM), for inactives: top-dose activity change, negative = inhibition, actives largely listed as inhibitors. hit rate 0.041% among 370,000;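 note: potency is the fitted concentration of half-maximal effect; 0% = no-compound wells and -100% = no-enzyme wells; nearly all actives have a fitted effect of over 25% in size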
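20 mM phosphate pH 7.0 + 0.01% (detergent screen) or 0.0001% Triton X-100; 5.3 nM AmpC reagent; cpd preinc 15 min RT; nitrocefin (800 uM stock) to start; A480 q20 s × 4 min; Activity was normalised to no-enzyme and no-compound control wells.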
NS1 function inh: blocks influenza NS1 protein function; Potency, µM (doses to about 46.1 µM), without a hit: top-dose activity, positive = more growth; hit rate 0.4% among 270,000; AID 2326; calls by dose curve; note: potency is the fitted concentration of half-maximal effect; actives are rising curves; nearly all actives have a fitted effect of over 50% in size
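In this qHTS, NS1 from influenza A is expressed in budding yeast, where it slows growth. Cells are switched from glucose to 2% galactose medium (pH 6.0, -URA), treated with compound, and growth recovery is read at OD600.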
Active calls of the source: *; [ ] = remark or other dose. The full list was thinned out, with hits kept by preference. Unless noted, calls come from the whole dose curve; as a rule, active = well fitted curve in the direction sought with a large enough effect; inconclusive = small, poorly fitted or top-dose-only effect, or another doubt; inactive = no such curve, though single readings can be large; an effect the other way counts as inactive or inconclusive.

`O=C(CN1CCCC1)Nc1nnc(-c2cccs2)s1` gave AmpC inh no detg -13%, CHX counter 28*, Shiga inhibitor 89*, AmpC inh detg -3% and NS1 function inh 9%.
CCC(Sc1nc2ccccc2c(=O)[nH]1)C(=O)Nc1ccc(C(C)=O)cc1 (stereo not given) was read as AmpC inh no detg -2%, CHX counter 32*, Shiga inhibitor 59*, AmpC inh detg 0% and NS1 function inh 1%.
`CCOc1ccc(C(=O)Nc2c(C(=O)c3ccccc3)oc3ccccc23)cc1` gave AmpC inh detg 21%.
O=C(Nc1cccc(Cl)c1)NC1CC2CCC1C2 (stereo not given) was read as AmpC inh no detg -44%, CHX counter 23*, AmpC inh detg inconclusive and NS1 function inh -75%.
FC(F)(F)c1ccc(NCCc2ccccc2)nc1 was read as AmpC inh no detg -11%, CHX counter 14*, Shiga inhibitor 19, AmpC inh detg 3% and NS1 function inh -9%.
`Oc1c(C2=NCCNC(C(F)(F)F)=C2)ccc2ccccc12` gave AmpC inh no detg 125%, CHX counter 38*, Shiga inhibitor 70*, AmpC inh detg 1% and NS1 function inh 0%.
`CCCc1cc(C(=O)Nc2ccc(C)cc2)no1` gave AmpC inh no detg -30%, CHX counter 34*, Shiga inhibitor 127*, AmpC inh detg inconclusive and NS1 function inh -12%.
For COc1ccccc1CC(=O)N1CCN(c2cccc(Cl)c2)CC1 the results were AmpC inh no detg 23%, CHX counter -1, Shiga inhibitor -6, AmpC inh detg inconclusive and NS1 function inh -15%.
`CCc1nnc(NC(=O)C2Cc3ccccc3CN2S(=O)(=O)c2cccs2)s1` (stereo not given) gave AmpC inh no detg -11%, CHX counter 43*, Shiga inhibitor 49*, AmpC inh detg -1% and NS1 function inh inconclusive.
Cc1ccc(C)c(N2CCN(C(=O)CN3C(=O)COc4ccc(S(=O)(=O)N5CCCC5)cc43)CC2)c1 was read as AmpC inh detg 2%.
Screening Cc1cccc(C(=O)n2nc(-c3ccco3)nc2NCc2ccccc2)c1 returned AmpC inh detg 10%.
O=C(CN1CCN(Cc2ccccc2)CC1)Nc1ccc(N2CCOCC2)cc1 was read as AmpC inh no detg 7%, CHX counter 13, Shiga inhibitor 4 and AmpC inh detg -5%.
For CCOc1ccc(C2c3c(-c4ccc(C)cc4)n[nH]c3C(=O)N2c2ccc(Cl)cc2)cc1 (stereo not given) the results were AmpC inh detg 3%.
CCCCOc1ccc(C(=O)N2CCNC(=O)C2)cc1 was read as AmpC inh no detg -5%, CHX counter -3, Shiga inhibitor -3, AmpC inh detg -7% and NS1 function inh 7%.
Screening COc1cccc(C(=O)Nc2cccc(-c3ccc(N4CCOCC4)nn3)c2)c1OC returned AmpC inh no detg 172% and AmpC inh detg inconclusive.
CCC(=O)Nc1sc2c(c1C#N)CCC2 was read as AmpC inh no detg -17%, CHX counter 6, Shiga inhibitor 29 and AmpC inh detg -10%.
Screening CCOC(=O)c1c(C)oc2ncnc(N3CCN(c4cccc(Cl)c4)CC3)c12 returned AmpC inh detg 6%.
`COc1cc(OC)c(NC(=O)CSc2nc3ccncc3[nH]2)cc1Cl` gave AmpC inh no detg -9% and AmpC inh detg 2%.
O=C(Nc1ccc2oc(-c3ccccc3)nc2c1)c1ccco1 was read as AmpC inh no detg -33%, CHX counter 94*, Shiga inhibitor 78*, AmpC inh detg -8% and NS1 function inh -20%.
CS(=O)(=O)N1CCN(c2ccccc2NC(=S)NC(=O)c2cccs2)CC1 was read as AmpC inh no detg -16%, CHX counter -3, Shiga inhibitor -6, AmpC inh detg -2% and NS1 function inh 6%.
`C/C(=N\NC(=O)c1csc(C)c1C)c1ccco1` gave AmpC inh no detg -22%, CHX counter 37*, Shiga inhibitor 62*, AmpC inh detg inconclusive and NS1 function inh 2%.
For O=c1[nH]c(O)c(N=Nc2ccc(SC(F)F)cc2)c(=O)[nH]1 the results were AmpC inh no detg -21%, CHX counter 20*, Shiga inhibitor 36, AmpC inh detg -13% and NS1 function inh -2%.
For O=C(NC1CCCC1)c1cc2c(=O)n3ccccc3nc2s1 the results were AmpC inh no detg 1% and AmpC inh detg inconclusive.
For CC1=C(C(=O)OCCCBr)C(c2ccc3c(c2)OCO3)NC(=O)N1 (stereo not given) the results were AmpC inh no detg -10%, CHX counter -4, Shiga inhibitor -12, AmpC inh detg 7% and NS1 function inh 22%.
Screening CCCCOc1ccc(-c2nc(-c3cccnc3)no2)cc1 returned AmpC inh no detg 33%, CHX counter 25*, Shiga inhibitor 80*, AmpC inh detg -4% and NS1 function inh 0%.
OCCC1CN(Cc2nc(-c3ccccc3)cs2)CCN1C1CCCC1 (stereo not given) was read as AmpC inh no detg 12%, CHX counter -1, Shiga inhibitor -3, AmpC inh detg -3% and NS1 function inh -1%.
Screening CN(C)c1ccc(/C=N/NC(=O)CSc2ccccn2)cc1 returned AmpC inh no detg -14%, CHX counter 40*, Shiga inhibitor 56*, AmpC inh detg -5% and NS1 function inh -5%.
For COc1ccc(-c2csc(NC(=O)c3c(C)noc3C)n2)cc1 the results were AmpC inh no detg -12% and AmpC inh detg 1%.
`CC(C)N1CCC(=NNC(=O)c2ccc(Br)o2)CC1` gave AmpC inh no detg -22%, CHX counter 42*, Shiga inhibitor 37*, AmpC inh detg -1% and NS1 function inh -1%.
For CCn1c(SCC(=O)c2ccc(C)cc2)nnc1-c1ccoc1C the results were AmpC inh no detg 11%, CHX counter 27*, Shiga inhibitor 0, AmpC inh detg 2% and NS1 function inh -13%.
Screening O=C(CNC(=O)c1ccccc1Cl)N/N=C/c1ccc2c(c1)OCO2 returned AmpC inh no detg -23%, CHX counter 14, Shiga inhibitor 15, AmpC inh detg 5% and NS1 function inh 6%.
For N/C(=N\OC(=O)COc1ccc2ccccc2c1Br)c1ccccn1 the results were AmpC inh no detg 3%[2.29 µM], CHX counter 56*, Shiga inhibitor 119*, AmpC inh detg -1% and NS1 function inh -2%.
For Cc1cccn2c(=O)c3cc(C(=O)NCC4CCCO4)c(=N)n(C4CCCC4)c3nc12 (stereo not given) the results were AmpC inh no detg -17%, CHX counter -3, Shiga inhibitor -4, AmpC inh detg inconclusive and NS1 function inh 7%.
